In PubChem BioAssay (NCATS):
Results filed as inconclusive are left out. The source made the active and inactive calls. The call rests on the fitted dose curve; in most records, active means well fitted inhibition curve with a large enough effect; inconclusive means small, poorly fitted or top-dose-only effect; inactive means flat fitted curve, though single readings scatter.

biological target: Phospholipid hydroperoxide glutathione peroxidase GPX4 (Homo sapiens) (UniProt P36969); assay: Primary qHTS Assay for Inhibitors of Recombinant Selenoprotein Glutathione Peroxidase 4 (GPX4) (AID 1845192); conditions: recombinant GPX4, GR-coupled NADPH fluorescence, 15 min; series mostly up to 50 µM; activity change, negative = inhibition: at the top concentration; further: nearly all actives have a fitted effect of over 65% in size
Sequence (P36969 whole entry, looked up): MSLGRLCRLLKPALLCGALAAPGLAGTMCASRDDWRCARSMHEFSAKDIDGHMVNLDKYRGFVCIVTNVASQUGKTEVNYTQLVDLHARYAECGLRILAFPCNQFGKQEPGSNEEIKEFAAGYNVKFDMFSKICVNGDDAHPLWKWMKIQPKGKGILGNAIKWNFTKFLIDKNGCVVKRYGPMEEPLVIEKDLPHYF
Procedure, shortened: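 NADPH consumption, followed by fluorescence at 340/450 nm between 0 and 15 min, reports GPX4 activity via coupled glutathione reductase (100 nM). Enzyme 200 nM was pre-exposed to compound 30 min; 0.5 mM cumene hydroperoxide and 1 mM GSH served as substrates.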
On the % scale 0 is the no-effect control and ±100 the full control effect.

SMILES	activity change, negative = inhibition
Cc1sc2c(c1C)C(c1ccc(Cl)cc1)=N[C@H](CC(=O)NCCCCNC(=O)COc1cccc3c1C(=O)N([C@H]1CCC(=O)NC1=O)C3=O)c1nnc(C)n1-2	-14% (inactive)
CC1CCC(=O)CC(SCC(O)C(=O)O)CCC(=O)O1 (stereo not given)	2.6% (inactive)
COc1ccc(C[C@H]2COC(=O)[C@@H]2Cc2ccc(O[C@@H]3O[C@H](CO)[C@@H](O)[C@H](O)[C@H]3O)c(OC)c2)cc1OC	-10.7% [at 27.8 µM] (inactive)
CCC(C)CNCC(=O)N1CCC2SC=CC2C1COc1cccc(C)c1 (stereo not given)	2.84% (inactive)
C=C1CC2OC(=O)C(COC)C2C(OC(=O)/C(C)=C\C)CC2(C)OC1=CC2=O (stereo not given)	-4.7% [at 27.8 µM] (inactive)
CCC(C)(OC(C)=O)C(=O)O[C@H]1[C@H](OC(C)=O)[C@]2(CO)[C@H](O)[C@H](O)[C@]3(C)C(=CCC4[C@@]5(C)CC[C@H](O[C@@H]6O[C@H](C(=O)O)[C@@H](O)[C@H](O[C@@H]7OC[C@H](O)[C@H](O[C@@H]8OC[C@H](O)[C@H](O)[C@H]8O)[C@H]7O)[C@H]6O[C@@H]6O[C@H](CO)[C@@H](O)[C@H](O)[C@H]6O)C(C)(C)C5CC[C@]43C)[C@@H]2CC1(C)C (stereo not given in full)	-15.3% [at 9.73 µM] (inactive)
NC(=O)c1nc(Nc2ccccc2)sc1NC(=O)C1CCCCC1	3.99% (inactive)
CC1=CC2/C=C(\C)CCC(O)C/C=C/C(=O)OC23C(=O)NC(CC(C)C)C3C1C (stereo not given)	-23.3% [at 27.8 µM] (inactive)
CC(=O)N1CCN(CCOc2ccc(C3CCN(C4=Nn5c(nnc5C(F)(F)F)CC4)CC3)cc2)CC1	11.4% (inactive)
Cc1ccc(C(C)C)c(O[C@@H]2O[C@H](CO)[C@@H](O)[C@H](O)[C@H]2O)c1	-22.5% [at 27.8 µM] (inactive)
